High-throughput results: PubChem BioAssay, National Center for Advancing Translational Sciences (NCATS)
This is one part of a sample in which hits are shown more often than they occur.
TDP1 cell noCPT: qHTS for Inhibitors of human tyrosyl-DNA phosphodiesterase 1 (TDP1): qHTS in cells in absence of CPT; DT40 Tdp1-/- hTDP1 cells, no CPT, ATP luminescence, 48 h; Potency, µM (titrated, usually from 46.2 µM), for inactives: at the top dose activity change, negative = growth inhibition, most hits filed as inhibitors; actives 15% (n = 420,000); AID 686978, 2013; note: potency is the fitted concentration of half-maximal effect; nearly all actives have a fitted effect of over 55% in size
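Stably hTDP1-transfected Tdp1-null chicken DT40 cells were treated with library compounds minus camptothecin and grown for at least 48 hr at 37 °C, after which cellular ATP was quantified by luminescence.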
IL1B secr inh: blocks inflammasome-driven IL-1 beta release; THP-1 LPS/ATP IL-1B secretion, AlphaLISA, 16 h; hits give low values; activity change, % at 57.5 µM; actives 4.7% (n = 360,000); AID 743279; in the data active = activity change below about -50%; inconclusive = mostly about -30% to -49%
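THP-1 cells pretreated 1 hr with compounds (up to 57.5 uM final), then stimulated with LPS (250 ng/mL final) plus ATP (1.25 mM final); secreted IL-1B measured by AlphaLISA after 16 hr, decreased signal indicating inhibition.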
HT1080NT lethal: kills 2HG-producing HT-1080-NT fibrosarcoma cells. HT-1080-NT fibrosarcoma viability, CellTiter-Glo ATP luminescence, 48 h. Potency, µM (doses to about 46.1 µM), for the others: top-dose activity, negative = less viability, actives largely listed as cytotoxic. actives 1.6% (n = 360,000). AID 686970;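 note: NT is the 2HG producing partner of a matched IDH1 knockdown line; potency is the fitted concentration of half-maximal effect; 0% = DMSO-treated cells and -100% = media-only wells without cells; nearly all actives have a fitted effect of over 55% in size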
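HT-1080-NT; 750 cells/well; 5% FBS RPMI; 48 h compound, 37 degrees C; CellTiter-Glo luminescence; curve fitting and curve-class assignment.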
TDP1 cell CPT: DT40-hTDP1 cell growth loss with CPT | chicken DT40 Tdp1-/-;hTDP1 cells + 20 nM CPT, ATP luminescence, 48 h | Potency, µM (top dose mostly 46.2 µM), inactives show at the highest dose activity change, negative = growth inhibition, most hits filed as inhibitors | actives 12% (n = 420,000); note: potency is the fitted concentration of half-maximal effect; nearly all actives have a fitted effect of over 55% in size
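Chicken DT40 Tdp1-/- cells stably complemented with human TDP1 were seeded at 400 cells/well in medium containing 20 nM camptothecin, exposed to pin-transferred compounds, and grown at 37 °C for at least 48 hr. Viability was read as ATP luminescence.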
12-LOX inh: blocks human arachidonate 12S-lipoxygenase; P18054; actives 1.1% (n = 580,000); AID 1671190; Potency, µM (top dose mostly 108 µM), for the others: at the top dose activity change, negative = inhibition, most hits filed as inhibitors; purified 12hLO, xylenol orange hydroperoxide absorbance; note: potency is the fitted concentration of half-maximal effect
Target sequence (P18054 whole entry, looked up): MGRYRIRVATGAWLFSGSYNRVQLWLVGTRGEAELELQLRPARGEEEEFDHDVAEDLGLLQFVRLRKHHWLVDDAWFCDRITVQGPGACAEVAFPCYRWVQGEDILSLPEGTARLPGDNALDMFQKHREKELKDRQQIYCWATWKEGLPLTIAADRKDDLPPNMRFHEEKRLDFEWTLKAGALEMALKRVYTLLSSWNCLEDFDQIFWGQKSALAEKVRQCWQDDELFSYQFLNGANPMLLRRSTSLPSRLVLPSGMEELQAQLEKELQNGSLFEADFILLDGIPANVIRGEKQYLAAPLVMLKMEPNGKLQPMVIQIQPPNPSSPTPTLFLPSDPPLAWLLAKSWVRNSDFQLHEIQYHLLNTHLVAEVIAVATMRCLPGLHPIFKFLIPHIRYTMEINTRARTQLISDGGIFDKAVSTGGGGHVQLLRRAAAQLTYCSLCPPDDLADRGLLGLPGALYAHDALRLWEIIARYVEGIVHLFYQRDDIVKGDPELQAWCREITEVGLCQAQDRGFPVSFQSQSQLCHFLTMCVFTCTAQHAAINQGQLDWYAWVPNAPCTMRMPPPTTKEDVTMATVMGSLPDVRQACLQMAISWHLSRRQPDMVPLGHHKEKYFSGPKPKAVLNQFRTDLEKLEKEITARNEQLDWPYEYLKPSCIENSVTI
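Purified human 12hLO (150 nM final) in 25 mM Hepes, 0.01% Triton X-100, pH 7.0 was preincubated 15 min at room temperature with compound. Then 40 uM arachidonic acid was added, 30 min. Hydroperoxide was read by Fe-XO absorbance ratio 573/405 nm.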
HT1080 IDH1KD tx: kills HT-1080 cells with IDH1 knockdown. HT-1080 IDH1 knockdown viability, ATP luminescence, 48 h. Potency, µM (highest dose often 46.1 µM), for inactives: at the highest dose activity, negative = toxicity, most hits filed as cytotoxic. actives 2% (n = 360,000);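 note: potency is the fitted concentration of half-maximal effect; 0% = DMSO wells and -100% = cell-free medium wells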
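% activity derives from luminescence (CellTiter-Glo), normalised to DMSO and no-cell wells. HT-1080-IDH1KD cells, 750/well, had 48 h compound exposure at 37 °C.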
* hit, by the source's call; ? = inconclusive; / = no result given; [ ] = another dose, or the depositor's remark. Unless noted, calls come from the whole dose curve; as a rule, active = well fitted curve in the direction sought with a large enough effect; inconclusive = small, poorly fitted or top-dose-only effect, or another doubt; inactive = no such curve, though single readings can be large; an effect the other way counts as inactive or inconclusive. Unless noted, % is set by controls: 0 for no effect and ±100 for the full control effect.

SMILES | TDP1 cell noCPT | IL1B secr inh | HT1080NT lethal | TDP1 cell CPT | 12-LOX inh | HT1080 IDH1KD tx
CCOC(=O)C1=C(C)N=C2SC(C(=O)OC)=CC(=O)N2C1c1ccc(F)cc1 (centres undefined) | ? | -61* | 0% | ? | ? | -18%
CC(C)[C@@H]1Cc2[nH][nH]c(=O)c2[C@H](CCc2ccccc2)O1 | ? | -2 | 10% | -17% | -20% | 2%
CC(C)CCN1CCn2c(nnc2-c2ccccc2)C1 | / | / | / | / | 14%[12.5 µM] | /
CC(=O)Nc1ccccc1/C=C/c1ccc2c(C)cc(C)c(O)c2n1 | 16µM* | 1 | 19% | ? | -14% | 19%
COC(=O)[C@]1(Cc2ccccc2)N[C@H](CN(C)C(=O)C2CCCCC2)[C@@H]2C(=O)N(C)C(=O)[C@@H]21 | -8% | -9 | 4% | -1% | -8% | -1%
CCCc1[nH]n(-c2ccc(F)cc2)c(=O)c1C=Nc1cccc(F)c1 | 6.5µM* | 26 | 7.3µM* | 6.5µM* | 15% | 15µM*
Cc1ccc(-c2[nH]nc(N)c2N=Nc2cccc(Cl)c2C)cc1 | 13µM* | -76* | ? | ? | 0% | ?
O=C(Cn1c(=O)n(-c2cccc(Cl)c2)c(=O)c2sc3ccccc3c21)N1CCCC1 | 15µM* | / | / | ? | ? | /
O=C1CC(c2ccco2)Cc2[nH]c(=O)c(C(=O)Nc3ccccc3)cc21 (centres undefined) | 10µM* | / | / | ? | / | /
COc1ccccc1NC(=O)CSc1nc2c(=O)[nH]cnc2n1-c1ccc(C)cc1 | / | / | / | / | 15% | /
O=C(CNS(=O)(=O)c1ccc2ccccc2c1)OCc1csc(-c2ccccc2)n1 | 21µM* | -8 | 19% | ? | ? | 12%
O=C(NCCCc1nc2ccc(Cl)cc2[nH]1)[C@H]1CCC[C@@H](O)C1 | / | / | / | / | 32% | /
Cc1noc2c(NCc3cccnc3)cc(-c3cccc(C(F)(F)F)c3)nc12 | / | / | / | / | 1%[176 µM] | /
COc1ccc(Cl)cc1NC(=O)CN(c1cc(C)cc(C)c1)S(=O)(=O)c1c(C)n[nH]c1C | ? | / | / | ? | -4% | /
CCCN1C(=O)/C(=c2\sc3nc(=O)c(Cc4ccc(C)cc4)nn3c2=O)c2ccccc21 | -22% | ? | -1% | 4% | 50µM* | 16%
Cc1ccc(Cl)cc1-n1ncc2c(Nc3cccc(C)c3C)ncnc21 | 16µM* | / | / | 16µM* | ? | /
Cc1cccc(C(=O)N2CCC3(CC2)CC(OCC2CC2)CCO3)c1 (centres undefined) | / | / | / | / | 53% | /
Oc1c(Br)cc(Br)cc1CNc1cccc2cccnc12 | ? | 0 | -17% | 16µM* | 14µM* | ?
Cn1cnc2c1c(=O)n(CCCSCc1cccc3ccccc13)c(=O)n2C | / | / | / | / | -1% | /
Cc1ccc(S(=O)(=O)N2CCCN(S(=O)(=O)c3ccc4c(c3)OCCO4)CC2)cc1 | 11µM* | -23 | -17% | 11µM* | 17% | 2%
CSc1ccc(CN2CCc3c([nH]c4ccccc34)C2)cc1 | ? | -73* | -23% | -30% | ? | -18%
Cc1ccc(C(=O)N2CCc3ccccc32)cc1C | ? | 23 | 2% | 2% | -7% | -1%
